This passage reports Potency and outcome results from PubChem BioAssay (Tox21).

Values joined by “and” are separate entries in the source; they are usually repeats but may differ in a detail not shown here. Identical values can stand only once. Records with an inconclusive call do not appear. A structure can be active in one record and inactive in another. Active and inactive are the calls of the source. Unless noted, the call rests on the fitted dose curve; in most records, active means well fitted curve in the direction sought with a large enough effect in the repeat runs; inconclusive means weak or mixed curves; inactive means no such curve, though single readings can be large; an effect the other way counts as inactive or inconclusive.

The nature of test [1]: qHTS assay to identify small molecule antagonists of the glucocorticoid receptor (GR) signaling pathway - cell viability counter screen (AID 720693). Further: nearly all actives have a fitted effect of over 55% in size. For orientation: qHTS replaces the single test concentration by a dilution series.
A short description of test [2]: qHTS assay for identifying genotoxic compounds that show differential cytotoxicity against isogenic chicken DT40 cell lines with known DNA damage response pathways - Rev3 mutant cell line (AID 743014). Further: nearly all actives have a fitted effect of over 55% in size. Further: potency means the concentration at half of the fitted maximal effect.
Test [3] is described as follows: qHTS assay for identifying genotoxic compounds that show differential cytotoxicity against isogenic chicken DT40 cell lines with known DNA damage response pathways - Rad54/Ku70 mutant cell line (AID 743015). Further: nearly all actives have a fitted effect of over 60% in size. Further: potency means the concentration at half of the fitted maximal effect.
The nature of test [4]: qHTS assay to identify small molecule antagonists of the androgen receptor (AR) signaling pathway - cell viability counter screen (AID 743033; further: nearly all actives have a fitted effect of over 45% in size).
Test [5] has as its target Androgen receptor (Homo sapiens) (UniProt P10275). As to the kind of experiment: qHTS assay to identify small molecule antagonists of the androgen receptor (AR) signaling pathway (AID 743035; active means well fitted inhibition curve with a large enough effect in the signal ratio in the repeat runs, not every such curve was filed as active; the % refers to the signal ratio). The gist of the method:
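Reporter HEK293 cells were exposed to compounds and R1881 overnight (16 h, 37C); beta-lactamase activity was then quantified by FRET fluorescence.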

The target is the same in test [6]. The test can be described thus: qHTS assay to identify small molecule agonists of the androgen receptor (AR) signaling pathway (AID 743036; active means well fitted activation curve with a large enough effect in the signal ratio in the repeat runs, with a control signal flat, not every such curve was filed as active; the % refers to the signal ratio; further: potency means the concentration at half of the fitted maximal effect). The gist of the method: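 Beta-lactamase under UAS control, stably integrated in HEK293 GripTite cells, reports receptor activation. After 16 h compound treatment, cells received FRET substrate for 2 h at room temperature before fluorescence reading.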

Test [7] has the same target. The test can be described thus: qHTS assay to identify small molecule agonists of the androgen receptor (AR) signaling pathway using the MDA cell line (AID 743040; further: nearly all actives have a fitted effect of over 20% in size). In a few lines:
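Agonist activity is measured as luciferase luminescence in human MDA-kb2 cells whose MMTV reporter responds to both AR and GR. Compounds in DMSO incubate 16 h at 37C, 0% CO2, and ONE-Glo is read after 30 min.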

A short description of test [8]: qHTS assay to identify small molecule antagonists of the androgen receptor (AR) signaling pathway using the MDA cell line - cell viability counter screen (AID 743041; further: nearly all actives have a fitted effect of over 45% in size). The gist of the method:
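qHTS viability read-out; MDA-kb2 AR-luc; R1881-stimulated; 16 h exposure at 37C, 0% CO2; CellTiter-Fluor, 30 min; fluorescence intensity.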

Test [9] concerns the target Androgen receptor (Homo sapiens) (UniProt P10275). The test can be described thus: qHTS assay to identify small molecule antagonists of the androgen receptor (AR) signaling pathway using the MDA cell line (AID 743042; further: nearly all actives have a fitted effect of over 55% in size). In a few lines:
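MDA-kb2 cells (human breast carcinoma, stably carrying an MMTV-luciferase reporter responsive to AR and GR) were plated at 3,000 cells/well and preincubated 5 hr at 37C, then given compound plus R1881 agonist for 16 h. ONE-Glo luminescence was read.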

Test [10] in a line: qHTS assay for identifying genotoxic compounds that show differential cytotoxicity against isogenic chicken DT40 cell lines with known DNA damage response pathways - wild type cell line (AID 743012). Further: nearly all actives have a fitted effect of over 60% in size. Further: potency means the concentration at half of the fitted maximal effect. The gist of the method: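 Viability of DNA repair-proficient chicken DT40 cells was assessed by CellTiter-Glo luminescence following 40 h compound exposure at 37 C/5% CO2.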

Chain of Androgen receptor (Homo sapiens) (P10275 whole entry, looked up): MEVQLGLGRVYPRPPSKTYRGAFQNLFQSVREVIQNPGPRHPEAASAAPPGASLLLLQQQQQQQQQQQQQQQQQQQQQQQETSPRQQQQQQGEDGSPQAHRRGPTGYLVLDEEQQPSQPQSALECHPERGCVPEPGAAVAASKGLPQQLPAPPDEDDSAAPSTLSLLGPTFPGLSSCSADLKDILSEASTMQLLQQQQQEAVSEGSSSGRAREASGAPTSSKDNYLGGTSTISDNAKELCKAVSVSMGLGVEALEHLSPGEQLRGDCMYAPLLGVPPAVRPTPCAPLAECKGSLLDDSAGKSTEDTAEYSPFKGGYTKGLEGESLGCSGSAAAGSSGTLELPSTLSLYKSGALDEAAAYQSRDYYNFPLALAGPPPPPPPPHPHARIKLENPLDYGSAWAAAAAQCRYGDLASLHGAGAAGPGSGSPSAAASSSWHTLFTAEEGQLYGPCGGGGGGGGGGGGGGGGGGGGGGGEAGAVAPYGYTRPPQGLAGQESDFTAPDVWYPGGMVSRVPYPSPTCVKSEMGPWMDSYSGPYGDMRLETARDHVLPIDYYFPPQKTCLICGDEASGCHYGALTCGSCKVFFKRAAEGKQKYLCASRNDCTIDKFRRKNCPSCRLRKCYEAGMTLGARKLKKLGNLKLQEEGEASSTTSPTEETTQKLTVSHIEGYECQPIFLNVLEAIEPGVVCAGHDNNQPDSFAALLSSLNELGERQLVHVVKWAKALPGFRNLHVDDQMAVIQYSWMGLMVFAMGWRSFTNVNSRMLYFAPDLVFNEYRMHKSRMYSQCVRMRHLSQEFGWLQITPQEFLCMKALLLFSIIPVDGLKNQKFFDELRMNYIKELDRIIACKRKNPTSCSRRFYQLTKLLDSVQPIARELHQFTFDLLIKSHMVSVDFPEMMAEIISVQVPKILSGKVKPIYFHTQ

In the case of `CN(C)Cc1ccccc1O`, the Potency result in [1], in test [2], in test [3], in test [4], in test [5] and in test [6] was “inactive” in each case. Further, the Potency result in test [8] and in test [9] was “inactive” throughout. Further, the call in test [7] was inactive.

In the case of `CCCC(=O)OCCc1ccccc1`, the Potency result in [1], in test [10], in [2], in test [4] and in test [8] was “inactive” in each case.

For `Cc1c(F)c(N2CCNC(C)C2)cc2c1c(=O)c(C(=O)O)cn2C1CC1` (centres undefined), the Potency entry in test [1], in [10], in test [3] and in [8] was “inactive” throughout.

Consider `COc1ccc2cc1Oc1ccc(cc1)C[C@H]1c3c(cc4c(c3Oc3cc5c(cc3OC)CCN(C)[C@@H]5C2)OCO4)CCN1C`, for which the Potency entry in [1] and in [9] was “inactive” each time. Further, the Potency in [10] was 7.5 µM (active); in test [2] it was 8.41 µM (active). Also, the compound was called inactive in test [7].

With `O=S(=O)(O)c1ccc(Nc2nc(Nc3ccc(/C=C/c4ccc(Nc5nc(Nc6ccc(S(=O)(=O)O)cc6)nc(N(CCO)CCO)n5)cc4S(=O)(=O)O)c(S(=O)(=O)O)c3)nc(N(CCO)CCO)n2)cc1`, the Potency entry in test [1], in test [2], in test [3], in test [4] and in test [9] was “inactive” throughout. Besides, the Potency in test [6] is 33.1 µM (active). Also, in [7], the call was inactive.

With `CCCCNS(=O)(=O)c1ccc(C)cc1`, the Potency result in test [1], in [2], in [3], in [4] and in test [8] was “inactive” each time.

`O=C(O)Cc1ccccc1Nc1c(Cl)cccc1Cl`: the Potency entry in [1], in [4], in test [5], in test [6], in test [8] and in [9] was “inactive” in each case. Besides, the Potency entry in test [2] is “inactive and 61.1 µM (active)”; in [3], “inactive and 68.6 µM (active)”. The outcome in [7] was inactive.
